# Laboratory results as given in PubChem BioAssay (NCATS).
# Where “and” joins values, the source holds several entries; their conditions need not be identical. Equal values may be shown once. Records with an inconclusive call do not appear. A call without a number means that no potency is given here. Where a structure was tested more than once in an assay, its records may differ in their call. Calls of active or inactive are those of the source. Unless noted, calls follow the shape of the dose curve; as a rule, active = well fitted curve in the direction sought with a large enough effect; inconclusive = small, poorly fitted or top-dose-only effect, or another doubt; inactive = no such curve, though single readings can be large; an effect the other way counts as inactive or inconclusive.
# Legend:
# [1] = biological target: Voltage-gated inwardly rectifying potassium channel KCNH2 (Homo sapiens) (UniProt Q12809); assay: qHTS Assay for Small Molecule Inhibitors of the Human hERG Channel Activity (AID 588834);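 also: lower thallium flux fluorescence means stronger hERG block; nearly all actives have a fitted effect of over 50% in size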; also: potency is read from the fitted curve at half-maximal effect
# Voltage-gated inwardly rectifying potassium channel KCNH2 (Homo sapiens), sequence (Q12809 whole entry, looked up): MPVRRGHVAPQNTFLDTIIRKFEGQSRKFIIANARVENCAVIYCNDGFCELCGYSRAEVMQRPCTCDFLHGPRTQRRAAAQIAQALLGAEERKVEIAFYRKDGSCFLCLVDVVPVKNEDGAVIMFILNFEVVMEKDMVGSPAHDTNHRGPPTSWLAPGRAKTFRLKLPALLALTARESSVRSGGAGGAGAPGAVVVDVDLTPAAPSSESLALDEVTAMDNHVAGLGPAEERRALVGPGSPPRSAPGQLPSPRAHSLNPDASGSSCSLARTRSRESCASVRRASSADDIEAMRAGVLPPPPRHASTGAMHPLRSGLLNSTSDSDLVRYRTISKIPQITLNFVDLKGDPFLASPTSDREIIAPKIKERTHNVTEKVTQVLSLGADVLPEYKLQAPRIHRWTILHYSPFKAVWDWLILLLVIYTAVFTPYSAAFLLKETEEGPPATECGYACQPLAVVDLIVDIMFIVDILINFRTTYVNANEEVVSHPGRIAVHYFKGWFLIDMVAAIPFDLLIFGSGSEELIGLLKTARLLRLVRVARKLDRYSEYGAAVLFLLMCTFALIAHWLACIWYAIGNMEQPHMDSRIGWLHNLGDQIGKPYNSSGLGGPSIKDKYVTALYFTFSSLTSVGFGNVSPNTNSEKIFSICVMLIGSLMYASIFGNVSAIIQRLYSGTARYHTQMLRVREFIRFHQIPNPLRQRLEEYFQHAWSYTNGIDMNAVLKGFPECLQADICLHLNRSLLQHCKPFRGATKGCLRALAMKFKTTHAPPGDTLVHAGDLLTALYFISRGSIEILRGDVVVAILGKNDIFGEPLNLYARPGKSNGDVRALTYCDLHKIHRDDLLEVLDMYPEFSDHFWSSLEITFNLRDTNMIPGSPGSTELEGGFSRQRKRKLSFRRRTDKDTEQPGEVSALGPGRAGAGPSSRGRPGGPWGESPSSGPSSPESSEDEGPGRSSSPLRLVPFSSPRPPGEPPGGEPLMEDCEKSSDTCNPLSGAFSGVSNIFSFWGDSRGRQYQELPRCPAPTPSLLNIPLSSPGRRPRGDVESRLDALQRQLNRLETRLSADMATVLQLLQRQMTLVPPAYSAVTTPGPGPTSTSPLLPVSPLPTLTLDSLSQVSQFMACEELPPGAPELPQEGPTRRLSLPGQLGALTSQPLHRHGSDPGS
# Summary of the method: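 Measured: FluxOR fluorescence after thallium stimulation in U2OS cells transduced with hERG by baculovirus. Compounds pre-incubated around 10 min; medium Opti-MEM with 2% FCS. AC50 from Hill equation.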
# [2] = biological target: Peroxisome proliferator-activated receptor gamma (Homo sapiens) (UniProt P37231); assay: qHTS assay for small molecule antagonists of peroxisome proliferator-activated receptor gamma signaling (AID 588537; active = well fitted inhibition curve with a large enough effect in the signal ratio, with a control signal flat, not every such curve was filed as active; the % refers to the signal ratio; also: potency is read from the fitted curve at half-maximal effect)
# Peroxisome proliferator-activated receptor gamma (Homo sapiens), sequence (P37231 whole entry, looked up): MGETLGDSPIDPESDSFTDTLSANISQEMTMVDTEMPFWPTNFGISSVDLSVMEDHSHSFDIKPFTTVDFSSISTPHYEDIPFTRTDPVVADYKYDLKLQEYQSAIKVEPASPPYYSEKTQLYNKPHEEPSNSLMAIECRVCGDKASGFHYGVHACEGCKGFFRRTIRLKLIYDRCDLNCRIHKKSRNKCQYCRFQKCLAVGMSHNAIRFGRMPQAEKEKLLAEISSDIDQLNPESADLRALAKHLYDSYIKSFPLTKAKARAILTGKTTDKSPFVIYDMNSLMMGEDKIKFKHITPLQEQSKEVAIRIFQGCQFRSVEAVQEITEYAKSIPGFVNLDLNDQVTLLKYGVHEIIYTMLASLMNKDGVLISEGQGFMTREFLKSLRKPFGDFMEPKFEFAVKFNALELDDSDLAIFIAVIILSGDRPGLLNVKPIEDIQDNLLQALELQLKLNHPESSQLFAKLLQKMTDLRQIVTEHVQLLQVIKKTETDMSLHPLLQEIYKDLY
# Summary of the method: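 We seeded GeneBLAzer HEK293 reporter cells at 3000 per well, allowed 6-6.5 h attachment at 37 C, then co-treated with test compound titrations and 50 nM rosiglitazone overnight (16 h). Inhibition was quantified from 460/530 nm emission ratios.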
# [3] = qHTS assay for small molecule antagonists of retinoid X receptor alpha signaling (AID 588546; active = well fitted inhibition curve with a large enough effect in the signal ratio, with a control signal flat, not every such curve was filed as active; the % refers to the signal ratio; also: potency is read from the fitted curve at half-maximal effect;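 as to max response: cells stimulated with 9-cis-retinoic acid as agonist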); conditions: HEK293T RXRa-UAS-bla, beta-lactamase ratio, antagonist mode; measured here: W530 green channel, cytotoxicity proxy
# Summary of the method: (§1)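 Beta-lactamase reporter inhibition, read as CCF4 fluorescence ratio (ex 405, em 460/530 nm) after 2 h at RT. HEK293T UAS-bla cells, 2500/well, were stimulated with 9-cis-RA at 500 or 100 nM final alongside test compound for 18 h at 37 C.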
# [4] = biological target: Retinoic acid receptor RXR-alpha (Homo sapiens) (UniProt P19793); assay: as above; conditions: HEK293T RXRa-UAS-bla, beta-lactamase ratio, antagonist mode
# Retinoic acid receptor RXR-alpha (Homo sapiens), sequence (P19793 whole entry, looked up): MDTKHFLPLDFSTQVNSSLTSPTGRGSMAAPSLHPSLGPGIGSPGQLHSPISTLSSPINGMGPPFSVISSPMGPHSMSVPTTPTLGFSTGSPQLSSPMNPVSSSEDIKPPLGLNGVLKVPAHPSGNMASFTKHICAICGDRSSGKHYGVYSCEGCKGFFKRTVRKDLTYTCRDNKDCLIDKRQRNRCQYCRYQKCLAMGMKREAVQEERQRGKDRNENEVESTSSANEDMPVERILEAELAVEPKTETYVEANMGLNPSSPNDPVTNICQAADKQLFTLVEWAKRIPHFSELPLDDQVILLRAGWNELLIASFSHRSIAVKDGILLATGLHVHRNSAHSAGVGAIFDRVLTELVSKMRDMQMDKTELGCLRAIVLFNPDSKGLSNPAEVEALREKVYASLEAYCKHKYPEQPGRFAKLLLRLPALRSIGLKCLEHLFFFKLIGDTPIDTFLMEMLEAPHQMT
# Summary of the method: as §1
# [5] = biological target: Luciferin 4-monooxygenase (Photinus pyralis) (UniProt P08659); assay: Biochemical firefly luciferase enzyme assay for NPC (AID 624030);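 also: purified P. pyralis luciferase at 10 nM with luciferin and ATP substrate; series mostly up to about 59 µM; nearly all actives have a fitted effect of over 70% in size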
# Luciferin 4-monooxygenase (Photinus pyralis), sequence (P08659 whole entry, looked up): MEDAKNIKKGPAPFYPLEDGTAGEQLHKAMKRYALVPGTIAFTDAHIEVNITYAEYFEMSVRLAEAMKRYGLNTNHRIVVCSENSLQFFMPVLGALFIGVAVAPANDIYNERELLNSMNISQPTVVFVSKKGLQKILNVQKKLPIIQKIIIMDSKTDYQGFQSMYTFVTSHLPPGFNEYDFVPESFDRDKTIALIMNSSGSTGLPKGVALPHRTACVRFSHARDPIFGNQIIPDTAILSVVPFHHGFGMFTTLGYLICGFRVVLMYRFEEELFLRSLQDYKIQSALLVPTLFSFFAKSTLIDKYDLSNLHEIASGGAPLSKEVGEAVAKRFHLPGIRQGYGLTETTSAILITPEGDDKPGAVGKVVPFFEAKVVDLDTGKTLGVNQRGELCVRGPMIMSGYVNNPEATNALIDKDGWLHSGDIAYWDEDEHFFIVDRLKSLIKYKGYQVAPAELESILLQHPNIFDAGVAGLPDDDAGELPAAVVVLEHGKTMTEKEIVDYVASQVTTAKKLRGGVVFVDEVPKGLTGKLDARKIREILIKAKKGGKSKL
# Summary of the method: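 Counter-screen for direct inhibition of the luciferase enzyme by approved-drug library compounds, run at 10 nM enzyme in 50 mM Tris acetate (final). Luminescence was read within 5 min of enzyme-buffer addition and normalized to PTC124 versus DMSO (0%).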
# [6] = biological target: Vitamin D3 receptor (Homo sapiens) (UniProt P11473); assay: qHTS assay for small molecule antagonists of vitamin D receptor signaling (AID 588541; calls by dose curve;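 also: receptor activated by calcitriol during compound treatment; series mostly up to about 77 µM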)
# Vitamin D3 receptor (Homo sapiens), sequence (P11473 whole entry, looked up): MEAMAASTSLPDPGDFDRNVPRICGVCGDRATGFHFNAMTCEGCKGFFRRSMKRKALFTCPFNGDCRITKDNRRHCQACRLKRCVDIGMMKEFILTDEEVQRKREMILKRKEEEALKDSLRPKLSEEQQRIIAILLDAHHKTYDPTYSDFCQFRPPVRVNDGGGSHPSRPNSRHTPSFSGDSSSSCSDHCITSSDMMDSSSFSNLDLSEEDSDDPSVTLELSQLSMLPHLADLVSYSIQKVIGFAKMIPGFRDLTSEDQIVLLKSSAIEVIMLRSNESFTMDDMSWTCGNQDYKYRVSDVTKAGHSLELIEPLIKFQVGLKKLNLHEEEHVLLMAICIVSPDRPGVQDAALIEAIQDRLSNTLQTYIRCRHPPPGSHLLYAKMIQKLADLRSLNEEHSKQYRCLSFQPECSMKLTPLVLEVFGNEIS
# Summary of the method: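 VDR-UAS-bla HEK293T cells (2000/well, 2% charcoal-stripped FBS) were treated with titrated compounds plus 1-alpha,25-dihydroxyvitamin D3 (50 nM or 3 nM final) for 16 h at 37 C. CCF4 beta-lactamase fluorescence was read; Hill fits gave IC50.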
# [7] = biological target: Vitamin D3 receptor (Homo sapiens) (UniProt P11473); assay: qHTS assay for small molecule agonists of vitamin D receptor signaling (AID 588543; calls by dose curve)
# Summary of the method: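 qHTS in agonist mode: compound titrations stimulate a VDR-driven β-lactamase reporter in HEK293T cells over 16 h at 37 °C. Response normalized to 50 nM 1α,25-dihydroxyvitamin D3 = 100%, DMSO = 0%; Hill fitting gives EC50 and maximal response.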
# [8] = qHTS assay for small molecule agonists of retinoid X receptor alpha signaling (AID 588544); conditions: HEK293T RXRa-UAS-bla, beta-lactamase reporter, 18 h; 530 nm emission
# [9] = biological target: Thyroid hormone receptor beta (Homo sapiens) (UniProt P10828); assay: qHTS assay for small molecule antagonists of thyroid hormone receptor beta signaling (AID 588547; active = well fitted inhibition curve with a large enough effect in the signal ratio, with a control signal flat, not every such curve was filed as active; the % refers to the signal ratio;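 also: cells stimulated with 0.4 nM T3 agonist during compound exposure; series mostly up to about 77 µM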); conditions: TR-UAS-bla HEK293, beta-lactamase ratio, antagonist mode, 18 h
# Thyroid hormone receptor beta (Homo sapiens), sequence (P10828 whole entry, looked up): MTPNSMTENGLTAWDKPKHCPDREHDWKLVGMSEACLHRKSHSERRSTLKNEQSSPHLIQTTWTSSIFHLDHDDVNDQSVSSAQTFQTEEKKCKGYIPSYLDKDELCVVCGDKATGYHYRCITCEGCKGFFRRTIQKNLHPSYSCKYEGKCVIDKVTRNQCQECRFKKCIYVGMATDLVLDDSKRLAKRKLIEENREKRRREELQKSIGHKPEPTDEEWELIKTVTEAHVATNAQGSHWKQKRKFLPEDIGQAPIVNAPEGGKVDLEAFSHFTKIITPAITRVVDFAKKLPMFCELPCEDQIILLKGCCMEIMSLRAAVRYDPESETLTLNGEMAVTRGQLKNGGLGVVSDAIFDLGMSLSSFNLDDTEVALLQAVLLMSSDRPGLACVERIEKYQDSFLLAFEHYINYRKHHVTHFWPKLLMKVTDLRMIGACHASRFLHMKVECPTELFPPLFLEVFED
# Summary of the method: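 TR-UAS-bla GripTite HEK293 cells in 2% charcoal/dextran FBS medium were preincubated 4 h at 37 C, given compound (0.59 nM to 92 uM) plus 0.4 nM T3 (final) for 18 h, then CCF4 for 2 h at RT; Hill fit gave IC50.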
# [10] = qHTS for Inhibitors of the vitamin D receptor (VDR): Hit Validation using a Texas Red Assay (AID 602201)
# Summary of the method: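 Fluorescence polarization (Ex 595/Em 615 nm) of Texas Red (7 nM) with 1.5 uM VDR-LBD and LG19078 (final concentrations). Compounds were incubated for 2 hours at room temperature.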
smiles,measurement,setting,value
N[C@@H]1C[C@H]1c1ccccc1,Potency,[1],inactive
C=C(C)[C@H]1Cc2c(ccc3c2O[C@@H]2COc4cc(OC)c(OC)cc4[C@@H]2C3=O)O1,Potency,[2],44.7 µM (active)
same,max response,[3],12.4%
same,Potency,[4],20 µM (active)
same,Potency,[1],inactive
same,Potency,[5],inactive
CCCC(C)(COC(N)=O)COC(=O)NC(C)C (stereo not drawn),Potency,[2],inactive
same,outcome,[6],inactive
same,outcome,[7],inactive
same,max response,[8],-3.14% and 6.33%
same,max response,[3],3.28% and 3.87%
same,max response,[4],1.9% (inactive) and -6.86% (inactive)
same,activity change % (negative = inhibition),[9],4.32% (inactive) and -7.39% (inactive)
same,Potency,[1],inactive
same,Potency,[5],inactive
C[C@]12C/C(=C/O)C(=O)C[C@@H]1CC[C@@H]1[C@@H]2CC[C@@]2(C)[C@H]1CC[C@]2(C)O,outcome,[7],inactive
same,Potency,[1],inactive
same,Potency,[5],inactive
O=C1CC[C@@]2(O)[C@H]3Cc4ccc(O)c5c4[C@@]2(CCN3CC2CC2)[C@H]1O5,Potency,[1],inactive
Cc1cc(SCc2sc(-c3ccc(C(F)(F)F)c(F)c3)nc2C)ccc1OCC(=O)O,max response,[3],25.2%
same,max response,[4],-3.24% (inactive)
same,outcome,[10],inactive
OCCOc1ccccc1,Potency,[2],inactive
same,outcome,[6],inactive
same,outcome,[7],inactive
same,max response,[8],-2.94% and -12.9% and -4.25%
same,max response,[3],-0.71% and -11.6% and -11.4%
same,max response,[4],15.3% (inactive) and -5.21% (inactive) and -13.9% (inactive)
same,activity change % (negative = inhibition),[9],12.7% (inactive) and 7.54% (inactive) and 6.22% (inactive)
same,Potency,[1],inactive
same,Potency,[5],inactive
C#CCN(C)[C@H](C)Cc1ccccc1,Potency,[1],inactive
Oc1cccc2cccnc12,Potency,[2],inactive
same,outcome,[6],inactive
same,outcome,[7],inactive
same,max response,[3],12%
same,max response,[4],-19.8% (inactive)
same,activity change % (negative = inhibition),[9],-18.8% (inactive) and -22.1% (inactive)
same,Potency,[1],inactive
same,Potency,[5],inactive
O=c1oc2ccccc2c(O)c1C(CC(O)c1ccc(-c2ccc(Br)cc2)cc1)c1ccccc1 (stereo not drawn),Potency,[1],inactive
Nc1ccncc1,outcome,[6],inactive
same,outcome,[7],inactive
same,max response,[8],-10.7%
same,max response,[3],-5.09%
same,max response,[4],-7.1% (inactive)
same,Potency,[1],inactive
same,Potency,[5],inactive
COc1cc2c(c(OC)c1OC)-c1ccc(OC)c(=O)cc1[C@@H](NC(C)=O)CC2,activity change % (negative = inhibition),[9],-20.1% (inactive)
c1ccc2c(c1)Nc1ccccc1S2,Potency,[2],inactive and 39.8 µM (active)
same,max response,[8],2.15% and 8.42%
same,max response,[3],-11.1% and -4.36%
same,max response,[4],11.2% (inactive) and 0.985% (inactive)
same,activity change % (negative = inhibition),[9],5.64% (inactive) and -8.66% (inactive)
same,Potency,[1],7.08 µM (active) and 12.6 µM (active)
same,Potency,[5],inactive
CCCN1CCC[C@@H]2Cc3nc(N)ncc3C[C@H]21,Potency,[1],inactive
C[C@]12CCC(=O)C(O)=C1CC[C@@H]1[C@@H]2CC[C@]2(C)C(=O)CC[C@@H]12,Potency,[2],inactive
same,outcome,[6],inactive
same,outcome,[7],inactive
same,max response,[8],21.6%
same,max response,[3],17.4%
same,max response,[4],13.8% (inactive)
same,activity change % (negative = inhibition),[9],9.32% (inactive)
CCn1cc(C(=O)O)c(=O)c2ccc(C)nc21,max response,[8],24.5%
same,Potency,[1],inactive
Cc1ccc2c(c1)C1CN(C)CCC1N2 (stereo not drawn),Potency,[1],inactive
NCCc1cc(O)c(O)cc1O,Potency,[1],inactive
C=CCN1CC[C@]23c4c5ccc(O)c4O[C@H]2C(=O)CC[C@@]3(O)[C@H]1C5,Potency,[1],inactive
CCC1C(=O)OCC1Cc1cncn1C (stereo not drawn),Potency,[1],inactive
CN(C)CCC=C1c2ccccc2CCc2ccccc21,activity change % (negative = inhibition),[9],-28.2% (inactive)
CC(C)[N+](C)(CCOC(=O)C1c2ccccc2Oc2ccccc21)C(C)C,Potency,[1],inactive
O=c1[nH]c2ccccc2n1C1CCN(CCCC(c2ccc(F)cc2)c2ccc(F)cc2)CC1,max response,[3],-25.7%
same,Potency,[4],17.8 µM (active)
same,Potency,[5],inactive
Oc1ccc(Cl)cc1Cc1ccccc1,max response,[8],-11.5% and -1.88%
same,max response,[3],-5.58%
same,max response,[4],-16.2% (inactive)
same,activity change % (negative = inhibition),[9],-6.58% (inactive) and 9.11% (inactive)
same,Potency,[1],inactive and 44.7 µM (active)
same,Potency,[5],inactive
CC(C)(C)CC(C)(C)c1ccc(O)cc1,outcome,[6],inactive
same,outcome,[7],inactive
same,max response,[8],-53.5%
same,Potency,[1],inactive
same,Potency,[5],inactive
NCC(O)c1ccc(O)cc1 (stereo not drawn),outcome,[6],inactive
same,outcome,[7],inactive
same,max response,[8],14.7%
same,max response,[3],5.99%
same,max response,[4],1.76% (inactive)
same,Potency,[1],inactive
same,Potency,[5],inactive
